# From PubChem BioAssay
# LYPLA2 inh: blocks human lysophospholipase 2, a PME1 counter-screen. O95372. 320,000 tested, 0.38% active. recombinant LYPLA2, FP-Rh probe fluorescence polarization. inhibition, % at 5.9 µM;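 active = inhibition above the screen-wide mean plus 3 SD, limit set per campaign, cut at about 26% in these data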
# PME-1 inh: blocks human protein phosphatase methylesterase 1 | recombinant PME-1, FP-Rh probe fluorescence polarization | inhibition, % at 5.9 µM | 320,000 tested, 0.53% active;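 active = inhibition above the campaign mean of all compounds plus 3 SD, cut at about 26% in these data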;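 note: competitive labeling of PME-1 active site by serine hydrolase directed probe; inhibitors block probe labeling so polarization falls and inhibition rises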
# LYPLA1 inh: counter-screen for PME1 inhibitors: inhibitors of human LYPLA1; O75608; recombinant LYPLA1, FP-Rh probe fluorescence polarization; inhibition, % at 5.9 µM; 320,000 tested, 0.16% active;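 active = inhibition above the mean of all tested compounds plus 3 SD, set per campaign, cut at about 14% in these data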;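 note: inhibitors block serine hydrolase probe labeling of LYPLA1 so polarization falls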
# GSTO1 counter: GSTO1 inhibition, counter-screen for RBBP9 inhibitors. P78417. recombinant GSTO1, activity-based probe fluorescence polarization. inhibition, % at 5.96 µM. 300,000 tested, 1.1% active. AID 1974;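 active = inhibition above the campaign mean inhibition plus 3 SD, cut at about 35% in these data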
# PAD4 FP inh: PAD4 (human) enzyme inhibition | inhibition, % at 6.36 µM | recombinant PAD4, RCA probe fluorescence polarization | 330,000 tested, 0.41% active | Q9UM07 | AID 485272;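 active = percent inhibition above a cutoff equal to the mean of all tested compounds plus 3 SD, cut at about 15% in these data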
# Target sequence (Q9UM07 whole entry, looked up): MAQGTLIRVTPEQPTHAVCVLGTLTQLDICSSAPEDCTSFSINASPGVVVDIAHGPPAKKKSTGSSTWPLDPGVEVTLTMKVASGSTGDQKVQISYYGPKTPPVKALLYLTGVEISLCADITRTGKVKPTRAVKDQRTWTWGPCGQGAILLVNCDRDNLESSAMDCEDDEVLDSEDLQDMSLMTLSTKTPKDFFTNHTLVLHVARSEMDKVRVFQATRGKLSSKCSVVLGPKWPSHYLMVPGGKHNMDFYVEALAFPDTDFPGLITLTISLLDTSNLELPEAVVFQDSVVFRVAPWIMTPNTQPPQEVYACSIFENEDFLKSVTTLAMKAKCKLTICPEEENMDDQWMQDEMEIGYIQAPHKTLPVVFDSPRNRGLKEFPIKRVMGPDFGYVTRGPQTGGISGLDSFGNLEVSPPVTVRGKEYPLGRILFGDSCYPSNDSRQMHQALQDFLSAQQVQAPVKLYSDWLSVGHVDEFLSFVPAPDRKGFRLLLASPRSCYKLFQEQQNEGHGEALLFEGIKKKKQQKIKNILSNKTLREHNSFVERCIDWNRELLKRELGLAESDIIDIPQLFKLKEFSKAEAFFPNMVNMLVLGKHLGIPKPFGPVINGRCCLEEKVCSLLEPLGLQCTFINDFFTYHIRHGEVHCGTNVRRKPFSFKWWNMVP
# Fam108B inh: counter-screen for RBBP9 inhibitors: inhibitors of mouse Fam108B | recombinant Fam108B, FP-Rh probe fluorescence polarization | inhibition, % at 9.51 µM | 300,000 tested, 0.33% active;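 active = inhibition above the screen mean inhibition plus 3 SD, computed separately per campaign, cut at about 18% in these data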;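 note: inhibitors lower polarization as less probe binds the enzyme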
# Fam108b inh conf: Fam108b (mouse) hydrolase inhibition, confirmation assay. shares compounds with Fam108B inh. recombinant Fam108b, FP-Rh probe fluorescence polarization. inhibition, % at 9.51 µM. 930 tested, 44% active;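 active = inhibition above a limit from the primary screen, the mean over all compounds plus 3 SD, cut at about 19% in these data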;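 note: inhibitors free the probe so polarization falls as inhibition rises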
# Fam108b inh: inhibits mouse Fam108b in gel-based ABPP; shares compounds with Fam108B inh; recombinant Fam108b, fluorophosphonate probe; inhibition, % at 20 µM; 260 tested, 44% active; in the data active = inhibition above about 40%
# GSTO1 inh conf: GSTO1 (human) inhibition, confirmation | inhibition, % at 5.96 µM | recombinant GSTO1, probe fluorescence polarization | 2,400 tested, 54% active | shares compounds with GSTO1 counter;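 active = inhibition above the primary screen's cutoff, its mean inhibition plus 3 SD, cut at about 35% in these data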;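 note: loss of polarization as inhibitors block binding of rhodamine sulfonate ester activity probe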
# LYPLA1 confirm: LYPLA1 (human) inhibition, confirmation counter-screen; shares compounds with LYPLA1 inh; recombinant LYPLA1, FP-Rh probe fluorescence polarization; inhibition, % at 5.9 µM; 480 tested, 69% active; AID 2233;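 active = mean inhibition across replicates above the hit cutoff set in the primary screen, cut at about 15% in these data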;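 note: loss of FP-Rh probe labeling of LYPLA1 seen as lower polarization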
# LYPLA2 confirm: LYPLA2 (human) inhibition, confirmation counter-screen | shares compounds with LYPLA2 inh | recombinant LYPLA2, FP-Rh probe fluorescence polarization | inhibition, % at 5.9 µM | 1,100 tested, 72% active;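 active = mean inhibition across replicates above the hit cutoff set in the primary screen, cut at about 26% in these data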;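 note: blocked labeling of the enzyme by serine hydrolase FP-Rh probe lowers polarization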
# Numbers stand for hits; – = inactive; · = no result shown. The list is not random: actives were taken first. Their share in the collection is about 1.8%.
SMILES,LYPLA2 inh,PME-1 inh,LYPLA1 inh,GSTO1 counter,PAD4 FP inh,Fam108B inh,Fam108b inh conf,GSTO1 inh conf,LYPLA1 confirm,others
CC1=NN(c2ccccc2)C(=O)/C1=C/c1c(O)n(-c2ccc(F)c(Cl)c2)[nH]c1=O,–,68,26,–,–,67,65,·,–,Fam108b inh=–
CC(=O)Nc1ccc(NC(=O)CCS(=O)(=O)c2ccc3c(c2)oc(=O)n3C)cc1,–,–,–,–,–,–,·,·,·,
O=C(N/N=C/c1cc(Cl)c(O)c(Cl)c1)c1cc2c(ccc3ccccc32)o1,–,57,24,37,–,37,52,·,–,
CCOC(=O)c1nc2ccccc2nc1C,–,–,–,–,–,–,·,·,·,
CN1c2ccccc2C(C)(C)C12C=Nc1c(ccc3ccccc13)O2 (centres undefined),–,–,–,90,–,31,–,–,·,
COc1cc(/C=N/Nc2nc3ccccc3s2)cc([N+](=O)[O-])c1O,–,62,–,48,–,21,–,50,·,
Cc1ccc(NC(=O)/C(=C\c2ccc([N+](=O)[O-])cc2)NC(=O)c2ccccc2)cc1,–,–,–,–,–,–,·,·,·,
Cc1ccc(NC(=O)CN2C(=O)N/C(=C/c3ccco3)C2=O)cc1,–,–,–,–,–,–,·,·,·,
O=[N+]([O-])c1cc([N+](=O)[O-])c2c(=Nc3ccccc3)n(-c3ccccc3)n(O)c2c1,–,–,–,46,–,19,27,63,·,
C/C(=N\NC(=O)c1cccc(Cl)c1)C1C(=O)c2ccccc2C1=O,–,–,24,–,–,31,34,·,28,
N#C/C(N=Nc1ccccc1O)=N\Nc1ccccc1O,–,32,–,87,–,39,40,68,·,Fam108b inh=–
O=C(CN1C(=O)S/C(=C\c2cc(Cl)c(O)c(Cl)c2)C1=O)Nc1ccccc1,92,–,–,–,–,23,19,·,·,LYPLA2 confirm=82
O=C(COC(=O)Cc1ccsc1)Nc1cccc(F)c1,–,–,–,·,–,·,·,·,·,
Cc1coc2c1C(=O)C(=O)c1c-2ccc2c(C)cccc12,39,–,–,97,–,19,–,57,·,LYPLA2 confirm=–
CC(=O)Nc1ccc(Oc2cnccn2)cc1,–,–,–,–,–,–,·,·,·,
COC(=O)/C(C#N)=C/c1ccc(N2CCOCC2)c([N+](=O)[O-])c1,–,–,–,–,–,–,·,·,·,
Cc1nc(S/C(=C/c2ccc(-c3cc(Cl)ccc3C)o2)C(=O)O)n[nH]1,–,34,26,–,–,25,18,·,28,
O=C(O)c1ccc2c(c1)C(=O)/C(=C\c1ccco1)C2=O,–,–,–,40,–,18,–,50,·,
CCOc1ccc(NC(=S)Nc2ccc3nsnc3c2)cc1,90,52,66,87,76,80,25,81,–,LYPLA2 confirm=34
CCOC(=O)C1=C(C)Nc2nc3ccccc3n2C1c1ccc(O)cc1 (centres undefined),–,–,–,–,–,–,·,·,·,
Cc1c2cc(O)c(=O)cc-2oc2cc(O)c(O)cc12,108,113,95,96,65,114,138,107,94,Fam108b inh=–;LYPLA2 confirm=102
O=S(=O)(Nc1cc2nc3ccccc3nc2n1Cc1ccccc1)c1ccc(Cl)cc1,57,53,54,73,72,43,64,92,45,Fam108b inh=–;LYPLA2 confirm=93
CCN(CC)c1ccc(/C=C(\C#N)C(=O)c2ccc(Br)cc2)cc1,–,–,32,–,–,61,54,·,77,Fam108b inh=–
O=C(Nc1ccccc1)c1ccc(C(=O)Nc2ccccc2)nc1,–,–,–,–,–,–,·,·,·,
Cc1ccc(C(=O)N/N=C/c2ccc(-c3ccc(Br)cc3[N+](=O)[O-])o2)o1,–,53,18,66,–,19,–,–,–,
SMILES,LYPLA2 inh,PME-1 inh,LYPLA1 inh,GSTO1 counter,PAD4 FP inh,Fam108B inh,Fam108b inh conf,GSTO1 inh conf,LYPLA1 confirm,others
COc1ccc(-c2oc(NC(=O)CCl)c(C#N)c2-c2ccc(OC)cc2)cc1,–,42,–,76,–,22,34,86,·,Fam108b inh=–
O=C(O)CCCNc1cc(N2CCN(C(=O)c3ccco3)CC2)c2noc3c2c1C(=O)c1ccccc1-3,–,–,18,53,–,35,41,–,18,Fam108b inh=75
CCCCCCCCCCCCCCCC[n+]1ccc(/C=N/O)cc1,–,56,15,–,–,41,44,·,20,
CCOc1ccc(S(=O)(=O)NN=C2CCN(C(C)=O)CC2)cc1,–,–,–,–,–,–,·,·,·,
CCn1c(COc2ccc3ccccc3c2C)nnc1SCC(=O)Nc1cccc(C(=O)O)c1,–,–,–,–,–,–,·,·,·,
Cc1cc(N/N=C/c2c(O)ccc3ccccc23)nc(-c2ccccc2O)n1,46,57,–,–,–,70,103,·,·,LYPLA2 confirm=–
CN(c1ccccc1)S(=O)(=O)c1cccc(NC(=O)c2cc(=O)c3ccccc3o2)c1,–,–,–,–,–,–,·,·,·,
O=C(Nc1cccc(C(F)(F)F)c1)c1ccc2nc(-c3ccco3)c(-c3ccco3)nc2c1,–,30,–,50,–,52,–,–,·,
CC(Nc1ncnc2sccc12)c1ccccc1 (centres undefined),–,–,–,–,–,–,·,·,·,
C(=N\C(/N=C/c1ccco1)c1ccco1)/c1ccco1,–,–,–,–,–,–,·,·,·,
CC(C)c1ccc(N(CC(=O)NCc2ccc(F)cc2)C(=O)c2snc(C(N)=O)c2N)cc1,–,–,–,–,–,–,·,·,·,
O=C(Cn1ncc(Cl)c(Cl)c1=O)c1ccc(Cl)cc1,–,–,–,–,–,–,·,·,·,
O=C1c2ccccc2-c2onc3ccc(NCCCn4ccnc4)c1c23,112,109,105,105,106,122,150,·,109,Fam108b inh=80;LYPLA2 confirm=117
C=CCNC(=O)c1onc(CSc2ccccn2)c1C(=O)NCC=C,–,–,–,–,–,–,·,·,·,
CCC(=O)c1c(NC(CC)CO)cc(C)oc1=O (centres undefined),–,–,–,–,–,–,·,·,·,
Cc1ccc(NC(=O)C(=O)Nc2ccc(C)cn2)nc1,–,–,–,–,–,–,·,·,·,
CCOC(=O)CC(NS(=O)(=O)c1ccc2[nH]cc(C(=O)O)c(=O)c2c1)c1ccc(OCC)c(OC)c1 (centres undefined),–,–,–,–,–,–,·,·,·,
